“And” between values parts separate entries of the source, which are not always exact repeats. Identical values can stand only once. Records with an inconclusive call do not appear. The source made the active and inactive calls. Unless noted, calls come from the whole dose curve; as a rule, active = well fitted curve in the direction sought with a large enough effect; inconclusive = small, poorly fitted or top-dose-only effect, or another doubt; inactive = no such curve, though single readings can be large; an effect the other way counts as inactive or inconclusive.
How the values were obtained:
[1] = test system: NIH3T3; assay: qHTS assay to identify novel small-molecules to repurpose for Merkel cell carcinoma treatment (AID 1296009); settings: MCC and control cell lines, CellTiter-Glo viability, 72 h; at 44.8 µM (top of the series) unless noted; note: nearly all actives have a fitted effect of over 60% in size
In short: (§1)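 Luminescence from CellTiter-Glo, read 10 min after addition at room temperature, reported viability following a 72 hr, 37 degree celsius treatment with NPC or MIPE compounds in titration; values normalized to plate controls.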

[2] = test system: UISO; assay: as above; settings: MCC and control cell lines, CellTiter-Glo viability, 72 h; series mostly up to 46 µM
In short: as §1

[3] = test system: WaGa; assay: as above; settings: MCC and control cell lines, CellTiter-Glo viability, 72 h; series mostly up to 46 µM
In short: as §1

[4] = test system: C33A; assay: Primary qHTS to identify gynecologic anti-cancer compounds using libraries of approved drugs and bioactive compounds (AID 1345084); settings: Gynecologic cancer cell panel viability, ATPlite luminescence, 48 h; series mostly up to 57.5 µM; note: % is set by controls: 0 for no effect and ±100 for the full control effect; nearly all actives have a fitted effect of over 55% in size
In short: (§2)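 Measured: luminescence after ATPlite addition (15 min, RT). Exposure: 48 h, 37 C, 5% CO2.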

[5] = test system: CASKI; assay: as above; settings: Gynecologic cancer cell panel viability, ATPlite luminescence, 48 h; series mostly up to 57.5 µM
In short: as §2

[6] = test system: Es-2; assay: as above; settings: Gynecologic cancer cell panel viability, ATPlite luminescence, 48 h; series mostly up to 57.5 µM
In short: as §2

[7] = test system: HeLa; assay: as above; settings: Gynecologic cancer cell panel viability, ATPlite luminescence, 48 h; series mostly up to 57.5 µM
In short: as §2

[8] = test system: Hek293T; assay: as above; settings: Gynecologic cancer cell panel viability, ATPlite luminescence, 48 h, control line for the selectivity index; series mostly up to 57.5 µM
In short: as §2

[9] = test system: JEG-3; assay: as above; settings: Gynecologic cancer cell panel viability, ATPlite luminescence, 48 h; series mostly up to 57.5 µM
In short: as §2

[10] = test system: OV90; assay: as above; settings: Gynecologic cancer cell panel viability, ATPlite luminescence, 48 h; series mostly up to 57.5 µM
In short: as §2

[11] = test system: PA-1; assay: as above; settings: Gynecologic cancer cell panel viability, ATPlite luminescence, 48 h; series mostly up to 57.5 µM
In short: as §2

[12] = test system: SKOV3; assay: as above; settings: Gynecologic cancer cell panel viability, ATPlite luminescence, 48 h; series mostly up to 57.5 µM
In short: as §2

[13] = test system: Tov-21-G; assay: as above; settings: Gynecologic cancer cell panel viability, ATPlite luminescence, 48 h; series mostly up to 57.5 µM
In short: as §2

[14] = test system: Tov112D; assay: as above; settings: Gynecologic cancer cell panel viability, ATPlite luminescence, 48 h; series mostly up to 57.5 µM
In short: as §2

[15] = Drug repurposing screens with cells derived from glioblastoma tumor samples (AID 1345199); settings: GBM patient neurospheres viability, ATP luminescence, 48 h; note: % is set by controls: 0 for no effect and ±100 for the full control effect; nearly all actives have a fitted effect of over 40% in size
In short: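 Primary testing used CD133+ neurospheres from four GBM patients, seven concentrations, 48 h exposure and ATP-based viability; confirmation added three slower-growing patient lines.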

[16] = target: Nuclear receptor subfamily 1 group I member 2 (Rattus norvegicus) (UniProt Q9R1A7); assay: qHTS assay for small molecule activators of the rat pregnane X receptor (rPXR) signaling pathway (AID 651751; call rule not given here; note: 0% is about no effect); settings: rPXR reporter cells, luciferase (One-Glo), 24 h
[17] = qHTS assay for small molecule activators of the human pregnane X receptor (PXR) signaling pathway (AID 720659; call rule not given here; note: 0% is about no effect)
[18] = test system: CAOV3; assay: Primary qHTS to identify gynecologic anti-cancer compounds using libraries of approved drugs and bioactive compounds (AID 1345084); settings: Gynecologic cancer cell panel viability, ATPlite luminescence, 48 h; series mostly up to 57.5 µM; note: % is set by controls: 0 for no effect and ±100 for the full control effect; nearly all actives have a fitted effect of over 55% in size
In short: as §2

[19] = at 45.9 µM (top of the series), tumour line B
[20] = at 45.9 µM (top of the series), tumour line D
[21] = at 46 µM (top of the series), tumour line A
[22] = at 46.1 µM (top of the series), tumour line C

Nuclear receptor subfamily 1 group I member 2 (Rattus norvegicus), sequence (Q9R1A7 whole entry, looked up): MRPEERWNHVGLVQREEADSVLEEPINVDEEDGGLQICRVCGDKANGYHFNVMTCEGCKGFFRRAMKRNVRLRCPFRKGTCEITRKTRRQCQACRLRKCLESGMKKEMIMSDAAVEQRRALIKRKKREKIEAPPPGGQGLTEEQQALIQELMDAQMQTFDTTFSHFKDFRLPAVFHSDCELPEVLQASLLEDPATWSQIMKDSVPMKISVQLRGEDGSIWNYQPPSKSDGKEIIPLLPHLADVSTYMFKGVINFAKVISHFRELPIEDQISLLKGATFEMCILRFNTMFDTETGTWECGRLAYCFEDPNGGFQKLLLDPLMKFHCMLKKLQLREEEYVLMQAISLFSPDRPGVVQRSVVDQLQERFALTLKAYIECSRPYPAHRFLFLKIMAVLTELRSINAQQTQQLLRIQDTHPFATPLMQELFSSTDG

CN(C)CCC(c1ccccc1)c1ccccn1 (stereo not given)
inactive: outcome [1] | Potency [2] | Potency [3] | Potency [4] | Potency [5] | Potency [6] | Potency [7] | Potency [8] | Potency [9] | Potency [10] | Potency [11] | Potency [12] | Potency [13] | Potency [14] | activity, negative = cell killing [15, 19] -6.99% | activity, negative = cell killing [15, 20] -4.75% | activity, negative = cell killing [15, 21] -22.4% | activity, negative = cell killing [15, 22] -14.6% | max response [16] 2.3% | outcome [17]

O=C(O)CCc1nc(-c2ccccc2)c(-c2ccccc2)o1
inactive: outcome [1] | Potency [2] | Potency [3] | Potency [4] | Potency [5] | Potency [6] | Potency [7] | Potency [8] | Potency [9] | Potency [10] | Potency [11] | Potency [12] | Potency [13] | Potency [14] | activity, negative = cell killing [15, 19] -13% | activity, negative = cell killing [15, 20] 3.1% | activity, negative = cell killing [15, 22] -11.6%

CC(=O)N[C@@H](CS)C(=O)O
inactive: outcome [1] | Potency [2] | Potency [3] | Potency [4] | Potency [5] | Potency [6] | Potency [7] | Potency [8] | Potency [9] | Potency [10] | Potency [11] | Potency [12] | Potency [13] | Potency [14] | activity, negative = cell killing [15, 19] -7.88% | activity, negative = cell killing [15, 20] -1.21% | activity, negative = cell killing [15, 21] -28.2% | activity, negative = cell killing [15, 22] -14.2% | outcome [17]

CC1CCC(C(=O)N(c2cc(C#CC(C)(C)C)sc2C(=O)O)C2CCC(O)CC2)CC1 (stereo not given)
inactive: outcome [1] | Potency [2] | Potency [3] | Potency [4] | Potency [18] | Potency [6] | Potency [7] | Potency [8] | Potency [10] | Potency [11] | Potency [13] | Potency [14]

CC(C)(C)c1cc(C(=O)O)c(NC(=O)Nc2ccc3[nH]ncc3c2)s1
inactive: outcome [1] | Potency [2] | Potency [3] | Potency [4] | Potency [18] | Potency [6] | Potency [7] | Potency [8] | Potency [9] | Potency [10] | Potency [11] | Potency [12] | Potency [13] | Potency [14]

NC(N)=Nc1nc(CSCC/C(N)=N/S(N)(=O)=O)cs1
inactive: outcome [1] | Potency [2] | Potency [3] | Potency [4] | Potency [5] | Potency [6] | Potency [7] | Potency [8] | Potency [9] | Potency [10] | Potency [11] | Potency [12] | Potency [13] | Potency [14] | activity, negative = cell killing [15, 19] -1.53% | activity, negative = cell killing [15, 20] -7.06% | activity, negative = cell killing [15, 21] -13.8% | activity, negative = cell killing [15, 22] -8.17%

COc1cc(O)c2c(c1)C(=O)c1cc(C)cc(O)c1C2=O
inactive: outcome [1] inactive [at 17.4 µM] | Potency [2] | Potency [3]

COc1ccccc1N1CCN(CCCNc2cc(=O)n(C)c(=O)n2C)CC1
inactive: outcome [1] | Potency [2] | Potency [3] | Potency [4] | Potency [18] | Potency [5] | Potency [6] | Potency [7] | Potency [8] | Potency [9] | Potency [10] | Potency [11] | Potency [12] | Potency [13] | Potency [14] | activity, negative = cell killing [15, 19] -12.1% and -4.13% | activity, negative = cell killing [15, 20] 1.29% and -19.7% | activity, negative = cell killing [15, 21] -30.8% | activity, negative = cell killing [15, 22] -17.7% and -6.4%

CCNc1cc(NC2CCC(O)CC2)nc(Nc2ccc3c(ccn3Cc3ccccc3)c2)n1 (stereo not given)
inactive: outcome [1] | Potency [2] | Potency [3]
